Source: PubChem
HT1080NT lethal: kills 2HG-producing HT-1080-NT fibrosarcoma cells; HT-1080-NT fibrosarcoma viability, CellTiter-Glo ATP luminescence, 48 h; Potency, µM (doses to about 46.1 µM), for inactives: at the top dose activity, negative = less viability, actives largely listed as cytotoxic; 1.6% of 360,000 active; AID 686970;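 also: NT is the 2HG producing partner of a matched IDH1 knockdown line; 0% = DMSO-treated cells and -100% = media-only wells without cells; nearly all actives have a fitted effect of over 55% in size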
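Luminescent CellTiter-Glo readout after 48 hours of compound exposure at 37 degrees C defined viability of HT-1080-NT cells. Activity was normalized to DMSO wells and cell-free media wells; concentration-response curves were fitted and assigned curve classes.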
SW480 rereplic: inducers of DNA re-replication in SW480 colon cancer cells. SW480 DNA re-replication, Hoechst DNA content imaging, 48 h. Potency, µM (titrated, usually from 46.1 µM), for the others: top-dose re-replication activation, usual class: activators. 1.8% of 340,000 active; also: % of control where 0% means no effect; nearly all actives have a fitted effect of over 55% in size
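Quantitative HTS format with DMSO vehicle controls; 48 hr drug incubation at 37 C, then 40 min Hoechst staining and scanning imager measurement at 405 nm excitation.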
HT1080 IDH1KD tx: kills HT-1080 cells with IDH1 knockdown; 2% of 360,000 active; AID 686971; Potency, µM (top dose mostly 46.1 µM), for inactives: at the highest dose activity, negative = toxicity, usual class: cytotoxic; HT-1080 IDH1 knockdown viability, ATP luminescence, 48 h;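 also: 0% = DMSO wells and -100% = cell-free medium wells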
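Using the IDH1-knockdown HT-1080 line run in the same batch and compound series as the NT line, viability after 48 h at 37 °C was determined by CellTiter-Glo luminescence and expressed as % activity.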
KB-V1 MDR tox: KB-V1 MDR subline cytotoxicity; 3.4% of 400,000 active; KB-V1 MDR cells viability, CellTiter-Glo, 72 h; Potency, µM (series often up to 46.1 µM), most hits filed as cytotoxic; also: % is scaled to controls: 0 for no effect and ±100 for the full control effect; nearly all actives have a fitted effect of over 60% in size
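Cells of the MDR subline KB-V1 are plated, dosed with compound at multiple concentrations, and incubated 72 h at 37 degrees C; CellTiter-Glo is then added and luminescence read after 10 min.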
MCF10A rereplic: inducers of DNA re-replication in MCF 10A breast cells; Potency, µM (doses to about 46.1 µM), inactives show at the highest dose activity, positive = re-replication, hits mostly activators; 2.9% of 350,000 active; AID 624296; MCF 10A DNA re-replication, Hoechst nuclear intensity, 48 h; also: % of control where 0% means no effect; nearly all actives have a fitted effect of over 50% in size
KB-3-1 cytotox: KB-3-1 parental cell cytotoxicity; Potency, µM (doses to about 46.1 µM), hits mostly cytotoxic; AID 1347075; KB-3-1 viability, CellTiter-Glo ATP luminescence, 72 h; 1.4% of 400,000 active; also: % is scaled to controls: 0 for no effect and ±100 for the full control effect; nearly all actives have a fitted effect of over 60% in size
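Here the drug-naive KB-3-1 line serves as comparator for MDR sub-line selectivity; cells received compound titrations, 72 h at 37 °C, then CellTiter-Glo readout.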
Starred values were filed as active, the others as inactive; [ ] = remark or other dose. A selection: hits, their analogues and other compounds. The true share with any hit is near 8%. Calls follow the shape of the dose curve; as a rule, active = well fitted curve in the direction sought with a large enough effect; inconclusive = small, poorly fitted or top-dose-only effect, or another doubt; inactive = no such curve, though single readings can be large; an effect the other way counts as inactive or inconclusive. Potency is read from the fitted curve at half-maximal effect.

`O=C(Nc1ccc(-c2nc3ccccc3o2)cc1)c1ccc(N2C(=O)C3C4C=CC(C4)C3C2=O)cc1` (centres undefined) gave HT1080NT lethal 3%, SW480 rereplic 11%, HT1080 IDH1KD tx 0%, KB-V1 MDR tox 4.1µM*, MCF10A rereplic inconclusive and KB-3-1 cytotox inactive.
For CCc1nc2ccc(C(=O)N(C)CC(=O)Nc3ccc(Cl)c(C(F)(F)F)c3)cc2nc1CC the results were HT1080NT lethal inconclusive, SW480 rereplic -7%, HT1080 IDH1KD tx 21µM*, KB-V1 MDR tox inactive, MCF10A rereplic inconclusive and KB-3-1 cytotox inactive.
Screening NC(=O)N1CCC2(CC1)NC(=O)N(c1ccccc1)N2 returned HT1080NT lethal 10µM*, SW480 rereplic -52%, HT1080 IDH1KD tx 6.5µM*, KB-V1 MDR tox inactive, MCF10A rereplic 0%[9.22 µM] and KB-3-1 cytotox inactive.
O=C(c1cc2c(s1)CCCCC2)N1CCN(c2ncccn2)CC1 was read as HT1080NT lethal 7%, SW480 rereplic -1%, HT1080 IDH1KD tx -2%, KB-V1 MDR tox 16µM*, MCF10A rereplic 0% and KB-3-1 cytotox inactive.
O=C(CSc1nc(-c2ccc(F)cc2)[nH]c1-c1ccc(F)cc1)Nc1ccc2c(c1)OCCO2 was read as KB-V1 MDR tox 18µM* and KB-3-1 cytotox inconclusive.
For O=C(COC(=O)Cn1[nH]c(=O)c2ccccc2c1=O)NNC(=O)c1ccc(Br)cc1 the results were HT1080NT lethal -3%, SW480 rereplic -4%, HT1080 IDH1KD tx 0%, KB-V1 MDR tox inactive, MCF10A rereplic 6% and KB-3-1 cytotox inactive.
Cc1ccc(C)c(NC(=O)[C@@H]2CCCN2S(=O)(=O)c2ccccc2F)c1 was read as HT1080NT lethal 6%, SW480 rereplic -18%, HT1080 IDH1KD tx -2%, KB-V1 MDR tox inactive, MCF10A rereplic 8% and KB-3-1 cytotox inactive.
Screening CCCc1nnc(NC(=O)CCC(=O)N2CCN(c3nc(C)cc(C)n3)CC2)s1 returned HT1080NT lethal 11%, SW480 rereplic -7%, HT1080 IDH1KD tx 11%, KB-V1 MDR tox inactive, MCF10A rereplic -1% and KB-3-1 cytotox inactive.
`CC(C)NC(=O)c1ccc2c(=O)n(CC3CCCO3)c(=S)[nH]c2c1` (centres undefined) gave HT1080NT lethal 2%, SW480 rereplic -5%, HT1080 IDH1KD tx 0%, KB-V1 MDR tox inactive, MCF10A rereplic -3% and KB-3-1 cytotox inactive.
For CCOC(=O)c1c(NC(=O)COc2ncnc3sccc23)sc2c1CCC2 the results were HT1080NT lethal inconclusive, SW480 rereplic -1%, HT1080 IDH1KD tx inconclusive, KB-V1 MDR tox 3.3µM*, MCF10A rereplic 25% and KB-3-1 cytotox inactive.
For CCOc1ccccc1N1CCN(c2ncnc3scc(-c4ccc(OC)cc4)c23)CC1 the results were HT1080NT lethal inconclusive, SW480 rereplic inconclusive, HT1080 IDH1KD tx inconclusive, KB-V1 MDR tox inconclusive, MCF10A rereplic inconclusive and KB-3-1 cytotox 13µM*.
c1ccc(-c2cc3c(N4CCN(c5ncccn5)CC4)ncnc3s2)cc1 was read as HT1080NT lethal 14%, SW480 rereplic -45%, HT1080 IDH1KD tx 9%, KB-V1 MDR tox inconclusive, MCF10A rereplic inconclusive and KB-3-1 cytotox inactive.
Cc1cccn2c(=O)c3cc(S(=O)(=O)c4ccc(Br)cc4)c(=N)n(C4CCCCC4)c3nc12 was read as HT1080NT lethal -4%, SW480 rereplic inconclusive, HT1080 IDH1KD tx -2%, KB-V1 MDR tox inactive, MCF10A rereplic 12% and KB-3-1 cytotox inactive.
Screening C(=Nn1cnnc1)c1ccc2c(c1)CCC2 returned HT1080NT lethal -1%, HT1080 IDH1KD tx 4%, KB-V1 MDR tox inconclusive and KB-3-1 cytotox 16µM*.
For COc1ccc(NS(=O)(=O)c2cccc(NC(=O)CCC(=O)c3cccs3)c2)cc1 the results were HT1080NT lethal 3%, SW480 rereplic -5%, HT1080 IDH1KD tx 4%, KB-V1 MDR tox inactive, MCF10A rereplic 20% and KB-3-1 cytotox inactive.
`CCc1ccc(OCCNC(=O)c2ccccc2SCc2ccccc2)cc1` gave HT1080NT lethal -24%, SW480 rereplic 8%, HT1080 IDH1KD tx inconclusive, KB-V1 MDR tox inconclusive, MCF10A rereplic 16µM* and KB-3-1 cytotox inconclusive.
For O=[N+]([O-])c1ccc(C=NNc2ccc(S(=O)(=O)O)cc2)cc1 the results were HT1080NT lethal 1%, SW480 rereplic -2%, HT1080 IDH1KD tx 6%, KB-V1 MDR tox inactive, MCF10A rereplic 1% and KB-3-1 cytotox inactive.
For S=C1CCSc2ccc(Cl)cc2N1 the results were HT1080NT lethal 14%, SW480 rereplic -8%, HT1080 IDH1KD tx 14%, KB-V1 MDR tox inactive, MCF10A rereplic 2% and KB-3-1 cytotox inactive.
For CC(C)NC(=S)N/N=C1\CCCCC1C1CCCCC1 (centres undefined) the results were HT1080NT lethal 4%, SW480 rereplic inconclusive, HT1080 IDH1KD tx -8%, KB-V1 MDR tox inconclusive, MCF10A rereplic 18µM* and KB-3-1 cytotox inconclusive.
CC1CCN(C(=O)COC(=O)CCC(=O)c2ccc(Cl)cc2)CC1 was read as HT1080NT lethal 9%, SW480 rereplic -29%, HT1080 IDH1KD tx 2%, KB-V1 MDR tox inactive, MCF10A rereplic 7% and KB-3-1 cytotox inactive.
Screening COCCn1nnnc1C(c1cc2c(C)cc(C)cc2[nH]c1=O)N1CCCCCC1 (centres undefined) returned HT1080NT lethal -22%, SW480 rereplic 21%, HT1080 IDH1KD tx inconclusive, KB-V1 MDR tox inactive, MCF10A rereplic -3% and KB-3-1 cytotox inactive.
Screening COc1ccc(-c2cn[nH]c2-c2ccc(OCc3ccccc3)cc2O)cc1 returned HT1080NT lethal -7%, SW480 rereplic inconclusive, HT1080 IDH1KD tx inconclusive, KB-V1 MDR tox inactive, MCF10A rereplic 13µM* and KB-3-1 cytotox inactive.
`COC(=O)[C@@]1(Sc2ccc(C)cc2)CC(=O)N(c2ccccc2)[C@@H]1c1ccccc1` gave HT1080NT lethal inconclusive, HT1080 IDH1KD tx inconclusive, KB-V1 MDR tox 16µM* and KB-3-1 cytotox inconclusive.
`CC(C)=CCOc1ccc(/C=C/C(=O)c2ccc(OCC=C(C)C)cc2OCC(=O)O)cc1` gave SW480 rereplic -3% and MCF10A rereplic 12µM*.
